We go through 40 compounds from PubChem BioAssay (Tox21).

Each structure is given as a SMILES string. Where “and” joins values, the source holds several entries; their conditions need not be identical. Equal entries are not always repeated. Inconclusive results are not listed. A call without a number means that no potency is given here. Unmarked numbers belong to inactive results. Calls of active or inactive are those of the source. The call rests on the fitted dose curve; in most records, active means well fitted inhibition curve with a large enough effect in the repeat runs; inconclusive means weak or mixed curves; inactive means flat fitted curve, though single readings scatter.
Potency means the concentration at half of the fitted maximal effect.

The test is described as follows: qHTS assay to identify small molecule HDAC inhibitors (AID 1259364). Further: nearly all actives have a fitted effect of over 45% in size. On activity change, negative = inhibition: top concentration of the series differs between compounds. Conditions: HCT-116 HDAC-Glo I/II luminescence, 2 h; series mostly up to 92.4 µM. An excerpt: U.S. Tox21 Program National Center for Advancing Translational Sciences [NCATS] NIH Chemical Genomics Center [NCGC] U.S. Environmental Protection Agency [EPA] National Institutes of Environmental Health Sciences [NIEHS] National Toxicology Program [NTP] U.S. Food and Drug Administration [FDA] Tox21 Assay Overview: Histone deacetylases (HDACs) are a group of epigenetic enzymes that regulate gene expression by histone deacetylation. HDACs are capable of introducing epigenetic modifications and such aberrations contribute to the onset and progression of several human diseases, thus making HDACs a popular therapeutic target. For identifying endogenous class I/II HDAC inhibitors a homogenous, luminogenic HDAC I/II cell based assay was used to measure the relative activity of class I and II HDACs from cells. Wild type HCT-116 cells were used to screen Tox21 libraries for identifying class I/II HDAC inhibitors.
Tox21 Assay Protocol Summary: HCT-116 cells were dispensed at 1,500 per well in 5uL of culture medium into white solid bottom 1536-well plates (Greiner Bio-One, Monroe, NC) using a Multidrop Combi (Thermo Scientific, Waltham, MA) dispenser. The assay plates were incubated at 37 C and 5% CO2 for an overnight, and then 23nL of compounds dissolved in DMSO and positive control were transferred using a Pintool station (Wako, San Diego, CA). The assay plates were incubated at 37C and 5% CO2 for 2hr. After compound treatment, 4uL of HDAC-Glo reagent (Promega Corporation, Madison, WI) was added to each well of the assay plates using Flying Reagent Dispenser (FRD, Aurora Discovery, San Diego, CA) and incubated the assay plates at room temperature for 30min. The luminescence signal was quantified using a ViewLux plate reader (Perkin Elmer, Shelton, CT).
With `CC(C)NC(=O)NC(C)C`, the Potency entry was “inactive”.

Consider `O=C(O)CN(CCOCCOCCN(CC(=O)O)CC(=O)O)CC(=O)O`, for which the activity change, negative = inhibition was -0.631% [at 0.349 µM].

`CC(=O)N(CC(O)CO)c1c(I)c(C(=O)NCCO)c(I)c(C(=O)NCC(O)CO)c1I` (stereo not given): the Potency result is “inactive”.

Turning to `O=C(CCCN1CCC(O)(c2cccc(C(F)(F)F)c2)CC1)c1ccc(F)cc1`, the Potency entry is “inactive”.

For the compound `Cc1cc(O)cc2c1O[C@](C)(CCC[C@H](C)CCC[C@H](C)CCCC(C)C)CC2`, the Potency result is “inactive”.

Consider `CN1CCC(=C2c3ccccc3CC(=O)c3sccc32)CC1`, for which the Potency entry was “inactive”.

Turning to `C1OCOCO1`, the Potency result was “inactive”.

For `c1ccc([C@H]2CN3CCSC3=N2)cc1`, the Potency entry is “inactive”.

As for `N=C(N)c1ccc2cc(OC(=O)c3ccc(N=C(N)N)cc3)ccc2c1`, the Potency was 59.6 nM (active).

Turning to `CC(C)(O)C#CC(C)(C)O`, the Potency entry was “inactive”.

For the compound `CC1(C)CO[C@@H](CC(=O)O)CN1`, the Potency entry is “inactive”.

For the compound `CC(C)NCCCC1(C(N)=O)c2ccccc2-c2ccccc21`, the Potency entry is “inactive”.

On to `O=C[C@H](O)[C@@H](O)[C@H](O)[C@H](O)CO`, for which the Potency result was “inactive”.

For the compound `CCC=O`, the Potency entry was “inactive”.

Take `CCCN(CCC)CCc1cccc2c1CC(=O)N2`: the Potency entry was “inactive”.

For `N[C@@H](C(=O)N[C@@H]1C(=O)N2C(C(=O)O)=C(Cl)CS[C@H]12)c1ccccc1`, the activity change, negative = inhibition was 5.64% [at 8.39 µM].

With `O=C1CCCCCCCCCCCN1`, the Potency result is “inactive”.

For the compound `O=c1cc(-c2ccccc2)oc2ccccc12`, the Potency is 24.3 µM (active) and 17.6 µM (active).

`C=CCCCCCCCCC=O`: the Potency entry was “inactive”.

Consider `O=c1n(CCO)c(=O)n(CCO)c(=O)n1CCO`, for which the Potency result is “inactive”.

`C[C@H]1C[C@@H](O)CC(C)(C)C1`: the Potency result was “inactive”.

With `O=C1CCCC(=O)C1`, the Potency entry was “inactive”.

As for `CCc1nccnc1CC`, the activity change, negative = inhibition is 0.718% [at 19 µM].

`Brc1c(NC2=NCCN2)ccc2nccnc12`: the Potency result was “inactive”.

Turning to `C=C(C)CS(=O)(=O)O`, the Potency result is “inactive”.

In the case of `FC1(F)C(F)(F)C(F)(F)C2(F)C(F)(F)C(F)(F)C(F)(F)C(F)(F)C2(F)C1(F)F` (stereo not given), the Potency result is “inactive”.

Regarding `CCCC(=O)O[C@]1(C(=O)CO)CC[C@H]2[C@@H]3CCC4=CC(=O)CC[C@]4(C)[C@H]3[C@@H](O)C[C@@]21C`, the Potency entry was “inactive”.

For `COC(=O)c1cc(C(=O)OC)cc(S(=O)(=O)O)c1`, the Potency entry was “inactive”.

`O=S(O)CO`: the Potency entry was “inactive”.

For the compound `COC(C)(C)CCCC(C)CC=O` (stereo not given), the Potency result was “inactive”.

As to `O=c1[nH]c(=O)n([C@H]2C[C@H](O)[C@@H](CO)O2)cc1I`, the Potency entry was “inactive”.

Consider `COC(=O)c1c(Cl)c(Cl)c(C(=O)OC)c(Cl)c1Cl`, for which the Potency entry is “inactive”.

As for `Cc1nc2c([nH]1)c(=O)n(C)c(=O)n2Cc1ccco1`, the Potency entry is “inactive”.

Turning to `C=CCOCC(CC)(CO)COCC=C`, the Potency result was “inactive”.

With `CCOC(=O)CC(C)=O`, the Potency entry is “inactive”.

For `C=C1CC[C@H]2C[C@@H]1C2(C)C`, the Potency result was “inactive”.

For the compound `CCOC(=O)c1cccc(N)c1`, the Potency entry was “inactive”.

For `OCCCC1CCCCC1`, the Potency entry is “inactive”.

As for `CO/N=C(/C(=O)N[C@@H]1C(=O)N2C(C(=O)OCOC(=O)C(C)(C)C)=C(C)CS[C@H]12)c1csc(N)n1`, the Potency result is “inactive”.

In the case of `C[N+](C)(C)CCCCCC[N+](C)(C)C`, the Potency entry is “inactive”.
